Test results: PubChem BioAssay AID1851 (National Center for Advancing Translational Sciences (NCATS), 2009)
About 2,600 (16%) of roughly 16,000 compounds were called active. Inconclusive results (about 20%) are left out. The call rests on the fitted dose curve; in most records, active means well fitted curve in the direction sought with a large enough effect; inconclusive means small, poorly fitted or top-dose-only effect, or effect the other way; inactive means no such curve, though single readings can be large or run the other way. A selection follows.

Target: Cytochrome P450 2D6 (Homo sapiens) (UniProt P10635)
Sequence (P10635 whole entry, looked up): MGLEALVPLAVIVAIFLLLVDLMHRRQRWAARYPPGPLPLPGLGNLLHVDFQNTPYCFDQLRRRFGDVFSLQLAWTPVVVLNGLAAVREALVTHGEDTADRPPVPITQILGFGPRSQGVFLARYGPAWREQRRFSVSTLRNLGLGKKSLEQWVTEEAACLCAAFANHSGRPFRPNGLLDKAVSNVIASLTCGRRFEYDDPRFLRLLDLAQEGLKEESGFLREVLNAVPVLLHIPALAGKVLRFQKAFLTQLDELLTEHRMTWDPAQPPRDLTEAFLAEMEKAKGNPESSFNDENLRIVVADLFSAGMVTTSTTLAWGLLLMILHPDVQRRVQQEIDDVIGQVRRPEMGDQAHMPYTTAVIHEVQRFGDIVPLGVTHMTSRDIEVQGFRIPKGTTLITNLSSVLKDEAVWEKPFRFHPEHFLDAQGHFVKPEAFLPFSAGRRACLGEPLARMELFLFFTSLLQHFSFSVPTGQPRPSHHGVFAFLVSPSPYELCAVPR
Experiment: Cytochrome panel assay with activity outcomes
Settings: recombinant CYP, pro-luciferin dealkylation, luminescence, p450-cyp2d6; series mostly up to 57.1 µM; activity, negative = inhibition: at the top concentration
On the % scale 0 is the no-effect control and ±100 the full control effect.

SMILES | activity, negative = inhibition | AC50
CCOC(=O)c1nnn(-c2nonc2N)c1-c1ccccc1 | 5.69% (inactive) | –
COC(=O)[C@@H](NC(=O)Nc1ccc(C(C)=O)cc1)C(C)C | 15.7% (inactive) | –
CCOC(=O)CSc1n[nH]c(NC(=O)c2cccc(C(F)(F)F)c2)n1 | – | inactive
Cc1ccc(CCN2CC(C(=O)NCCN3CCOCC3)CC2=O)cc1 (stereo unspecified) | -2.21% (inactive) | –
O=[N+]([O-])c1ccc2nc(-c3ccccc3)n(OCc3ccc(Cl)cc3)c2c1 | – | 6.31 µM (active)
CC(C)NC(=O)CC(=O)N/N=C/c1ccc(Br)cc1 | -10.9% (inactive) | –
COC(=O)c1ccccc1OCC(=O)N1CCN(c2ccc(OC)cc2)CC1 | 0.575% (inactive) | –
Cc1cc2nc(-c3ccc(SCC(=O)N4CCc5ccccc54)nc3)[nH]c2cc1C | -4.65% (inactive) | –
CCC(=O)Nc1ccc(C(=O)NNC(=O)c2cccs2)cc1 | -12.3% (inactive) | –
CN(CCc1ccc(Cl)c(Cl)c1)C[C@@H](O)COc1ccc(NS(C)(=O)=O)cc1 | – | 25.1 µM (active)
COc1ccc2[nH]cc(CCNc3ncncc3-c3ccccc3C)c2c1 | – | 1.26 µM (active)
COC(=O)N1CCC2(CCN(Cc3nccs3)CC2)CC1 | 1.21% (inactive) | –
O=C(CC(NS(=O)(=O)c1ccc(Cl)cc1)c1ccco1)NCc1ccco1 (stereo unspecified) | – | 5.62 µM (active)
COC(=O)C(C)Sc1ccc2nnc(-c3ccc(F)cc3)n2n1 (stereo unspecified) | -1.9% (inactive) | –
Cc1cc2c(cc1C)NC1=C(N2)O[C@H](c2c[nH]c3ccc(COc4ccccc4)cc23)C1=O | -9.09% [at 11.4 µM] (inactive) | –
COc1ccc(S(=O)(=O)N(CC(=O)NCC2CCCO2)c2ccc(F)cc2)cc1OC (stereo unspecified) | -5.47% (inactive) | –

SMILES | activity, negative = inhibition | AC50
COc1ccc(-n2c(=O)c(-c3ccccc3)nc3cnc(N4CCNCC4)nc32)cc1 | -3.98% (inactive) | –
Cc1cc(NC(=O)CCC(=O)N(CC2CCCO2)C(C(=O)NC2CCCC2)c2cccnc2)no1 (stereo unspecified) | 14% (inactive) | –
c1ccc(CNc2ccnc(-c3ccoc3)n2)cc1 | – | 20 µM (active)
CCn1c(=O)c2c(O)cc(=O)oc2c2ccccc21 | 9.72% (inactive) | –
Sc1ccc2ccccc2c1CNCc1ccccc1 | – | 1.26 µM (active)
Cc1cc(C)n(-c2cc(N3CCN(C(=O)c4ccc(C(C)(C)C)cc4)CC3)ccc2[N+](=O)[O-])n1 | -7.5% (inactive) | –
CCOC(=O)CNC(=O)c1cccnc1 | -11.1% (inactive) | –
C[C@H]1CC(C)(C)C[C@@](OCCN2CCCCC2)(c2ccccc2)C1 | – | 0.631 µM (active)
Cc1noc(C)c1-c1cncnc1Nc1ccccc1 | -7.49% (inactive) | –
Cc1ccc(OCC(=O)NNC(=O)CCC(=O)Nc2ccc(C)cc2C)cc1 | 1.32% (inactive) | –
CCCCC(=O)Nc1cc(OCC)c(NC(=O)c2ccccc2[N+](=O)[O-])cc1OCC | 22.3% (inactive) | –
Nc1ccccc1C(=O)/C=C\c1ccc2c(c1)OCO2 | – | 3.16 µM (active)
COc1cccc(Cn2c(=O)c(-c3ccc(Cl)cc3)nc3cnc(N4CCN(C)CC4)nc32)c1 | 3.1% (inactive) | –
Clc1cc2c(c(CSC3=NCN(CC4CC4)CN3)c1)OCOC2 | – | 0.2 µM (active)
Cc1ccc(C(C(=O)NC2CCCCC2)N2CCN(C(=O)c3ccco3)CC2)cc1 (stereo unspecified) | -0.541% (inactive) | –
